GLP1R inv ag – GLP-1 receptor (human) inverse agonism; Potency, µM (top dose mostly 38.3 µM), most hits filed as inhibitors; HEK293 GLP-1R CRE-luciferase, luminescence, 24 h; GLP-1R form is constitutively active; P43220; hit rate 1.6% among 410,000; note: nearly all actives have a fitted effect of over 55% in size
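Constitutively active GLP-1R drives a cAMP-responsive luciferase in stably transfected HEK293 cells; test compounds are added after overnight (12 h) attachment and left 24 hr, and signal loss in luminescence marks inhibition.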
D3 ag – activates the human D3 dopamine receptor. D3R DiscoveRx beta-arrestin cells, luminescence, 90 min. max activation, %. hit rate 0.58% among 410,000; in the data active = max activation above about 30%
Target sequence (P35462 whole entry, looked up): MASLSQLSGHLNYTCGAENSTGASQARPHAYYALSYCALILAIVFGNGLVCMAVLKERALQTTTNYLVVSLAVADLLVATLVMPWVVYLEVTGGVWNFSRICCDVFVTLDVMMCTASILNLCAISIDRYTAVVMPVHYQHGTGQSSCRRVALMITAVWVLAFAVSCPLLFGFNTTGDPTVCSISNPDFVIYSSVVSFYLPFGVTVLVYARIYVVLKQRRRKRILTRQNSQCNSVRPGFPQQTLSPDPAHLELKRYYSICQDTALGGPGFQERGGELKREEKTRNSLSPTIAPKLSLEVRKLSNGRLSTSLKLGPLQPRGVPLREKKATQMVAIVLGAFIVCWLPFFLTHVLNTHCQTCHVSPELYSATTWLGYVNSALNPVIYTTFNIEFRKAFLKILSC
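Agonist mode: compounds and dopamine controls were applied to plated cells for 90 min at 37 degrees C after an overnight attachment at 1500 cells/well. Luminescent read-out followed 30 - 60 minutes at room temperature with DiscoveRx detection reagent.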
GLP1R cytotox – cytotoxicity in counter-screen for GLP-1R inverse agonists. Potency, µM (doses to about 38.3 µM), usual class: inhibitors. AID 624418. hit rate 0.13% among 410,000. HEK293 cAMP-luciferase reporter cells, luminescence, 24 h;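 note: loss of luciferase light is scored as toxicity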
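Seeding density was 200 cells/uL; after overnight-length (12 h) culture, 23 nL compounds went on for 24 h at 37 °C. Readout used a luciferase detection reagent, luminescence taken after 12 min at room temperature.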
D3 antag – antagonists of human D3 dopamine receptor. D3R cells, DiscoveRx beta-arrestin luminescence, antagonist mode; stronger effect = lower value. hit rate 2.5% among 360,000. max response, negative = inhibition, %. AID 652054; in the data active = max response below about -50%; inconclusive = no clear call, values can overlap the other calls
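Cells plated overnight at 1500 cells/well, then exposed to library compounds with dopamine controls for 90 minutes at 37 degrees C. DiscoveRx reagent added for 30–60 minutes at room temperature; luminescence read, quantitative HTS format.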
ClpP mod – qHTS Assay for Activators of ClpP; purified B. subtilis ClpP, FRET peptide cleavage, 20 min; Potency, µM (titrated, usually from 57.5 µM); hit rate 1.9% among 340,000; active = well fitted falling curve with a large enough effect; inconclusive = small, poorly fitted or top-dose-only effect; inactive = no such curve, though single readings can be large or run the other way; note: the source files actives as falling curves though it sought activators and does not explain the sign; nearly all actives have a fitted effect of over 65% in size
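Buffer: 100 mM Tris/HCl pH8, 100 mM KCl, 0.05% low protease BSA, 2.5% glycerol, 0.01% Tween-20. ClpP 10 microg/mL final; 20 min RT; delta FRET normalized to ADEP and DMSO controls.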
GLP1R ag – agonists of human GLP-1 receptor; HEK293 GLP-1R CRE-luciferase, luminescence, 4-6 h; cells express a hypersensitive GLP-1R form; hit rate 0.007% among 380,000; Potency, µM (doses to about 45.6 µM), hits mostly activators; P43220
Of the large screens only hits and unclear results are named; the others gave an inactive call. Shown are actives, neighbours in structure and some others; about 5.7% of the full set was active somewhere. Unless noted, calls come from the whole dose curve; as a rule, active = well fitted curve in the direction sought with a large enough effect; inconclusive = small, poorly fitted or top-dose-only effect, or another doubt; inactive = no such curve, though single readings can be large; an effect the other way counts as inactive or inconclusive.

COC(=O)c1cc2sc(C)cc2n1Cc1nc(-c2ccc(C)cc2)oc1C	none (no result: D3 antag, GLP1R ag)
c1csc(Cc2nn3c(-c4n[nH]c5c4CCC5)nnc3s2)c1	D3 antag -61.5
Cc1c(-c2ccco2)[n+](=O)c2c(n1[O-])CCCCC2	none
CC(CCc1ccccc1)NC(=O)CNC(=S)N(Cc1cccs1)C1CCCC1 (stereo not given)	GLP1R inv ag 5.01µM (no result: ClpP mod)
CCOc1ccc(NC(=S)N(CCc2c(C)[nH]c3ccc(C)cc23)Cc2ccco2)cc1	GLP1R inv ag 7.94µM
CN(CCN1CCc2ccccc2C1)Cc1nc(-c2ccc3c(c2)OCO3)no1	D3 antag -70 (no result: ClpP mod)
CCN1CCN(C(=S)Nc2cc(C(=O)OC)ccc2C(=O)OC)CC1	none
NC(=O)C1(N2CCCCC2)CCN(c2nc(-c3ccc(Br)cc3)cs2)CC1	none
CCc1c(C)nc2nncn2c1Nc1cccc(C)c1	none (no result: D3 antag, GLP1R ag)
COc1ccc(CN(C(=O)c2ccco2)C2CCS(=O)(=O)C2)cc1 (stereo not given)	ClpP mod 28.2µM
CC(C)CSc1nnc(-c2ccccc2)c(-c2ccccc2)n1	GLP1R inv ag inconclusive (no result: D3 antag, GLP1R ag)
Cc1ccc(CNc2nc3cc(-c4ccccc4)sc3c(=O)n2C)c(C)c1	ClpP mod 28µM
COc1ccc(N=c2nc(-c3ccccc3)n(-c3ccc(C)cc3)s2)cc1	none (no result: GLP1R inv ag, D3 ag, GLP1R cytotox, D3 antag, GLP1R ag)
O=c1[nH]c(CN2CCN(Cc3ccccc3)CC2)nc2scc(-c3ccccc3)c12	GLP1R inv ag inconclusive, D3 antag -82 (no result: ClpP mod)
O=C(NCCC1=CCCCC1)C1CCC(CNc2nc(=S)[nH]c3ccccc23)CC1 (stereo not given)	D3 antag -83 (no result: ClpP mod)
CC(=O)NCCc1nc2cc(NS(=O)(=O)c3ccc(Cl)cc3)ccc2n1C	none
COc1cc2c3nnc(-c4ccccc4)c-3cn(Cc3ccc(F)cc3)c2cc1OC	none (no result: ClpP mod)
CC1(C)Cc2c(cnn2-c2ccc(F)cc2)C(NC(=O)CCN2CCCCO2)C1 (stereo not given)	ClpP mod 25µM
CCN(CC)c1ccc(C=Nc2ccccc2)c(O)c1	D3 antag -54
CCOc1ccc2[nH]c(=O)c(CN(CCO)Cc3nnnn3CCc3ccccc3)cc2c1	ClpP mod 32µM
Brc1ccc(-c2ccc(/C=N/Nc3nc(N4CCOCC4)nc(N4CCOCC4)n3)o2)cc1	none (no result: ClpP mod)
Cc1cc(=O)oc2cc(OCC(=O)NCc3cccnc3)ccc12	ClpP mod 25µM
CN(C)c1ccc(-c2noc(-c3ccccc3O)n2)cc1	D3 antag inconclusive, ClpP mod 10µM
O=C(CSc1nc2c([nH]c3ccccc32)c(=O)n1-c1ccc(F)cc1)NCC1CCCO1 (stereo not given)	ClpP mod 22µM (no result: D3 antag, GLP1R ag)
COc1ccc2cc(C(=O)NCc3ccc4c(c3)CCN4C(=O)c3ccc(F)cc3)[nH]c2c1	none (no result: D3 antag, GLP1R ag)
COc1ccc(C[C@H]2CN3C(=NC[C@@H]3Cc3ccc(O)cc3)N2C[C@H](C)NC(=O)CCC2CCCCC2)cc1	D3 antag inconclusive
Nc1c(CC(=O)O)cccc1C(=O)c1ccc(Br)cc1	none (no result: GLP1R inv ag, GLP1R cytotox, D3 antag, ClpP mod)
CCCCC1=CC2=CC(=O)C(C)(OC(=O)CC)C(=O)C2=CN1c1ccc(OC)cc1 (stereo not given)	none
Nc1ccc2c(c1)C(=O)N(c1ccc3ccccc3c1)C2=O	none (no result: GLP1R inv ag, D3 ag, GLP1R cytotox, D3 antag, GLP1R ag)
Cc1ccc(C)c(OCCCNC2CCCC2)c1C	GLP1R inv ag inconclusive, D3 antag -72.8 (no result: ClpP mod)
NC(=O)C1(N2CCCCC2)CCN(Cc2ccc(F)cc2)CC1	D3 antag -88
Cc1ccc(NC(=O)CSCn2nnc3c(=O)[nH]c(Cc4ccc(F)cc4)nc32)c(C)c1	none (no result: D3 antag, GLP1R ag)
Cc1cccc(C(=O)NCCc2nc3ccccc3n2Cc2ccc(Cl)cc2)c1	GLP1R inv ag inconclusive (no result: D3 antag, GLP1R ag)
COc1cc(C2NC(=O)NC(C)=C2C(=O)Nc2cc(C)cc(C)c2)ccc1O (stereo not given)	none (no result: D3 antag)
COc1cc(/C=C2\SC(=O)N(CC(=O)Nc3ccccc3F)C2=O)cc(Cl)c1O	D3 ag 59 (no result: ClpP mod)
